ERK EGF inh = blocks ERK signaling stimulated by EGF. 0.41% of 130,000 active. AID 1454. HEK293-V1b, EGF-stimulated phospho-ERK AlphaScreen. Potency, µM (titrated, usually from 11.5 µM), inactives show at the highest dose activity change, negative = inhibition, most hits filed as inhibitors; active means well fitted inhibition curve with a large enough effect;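 further: plate controls were stimulated vehicle wells for no effect and unstimulated vehicle basal for full effect; nearly all actives have a fitted effect of over 55% in size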
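Phospho-ERK1/2 measured by AlphaScreen (SureFire) after 5 min 25 nM EGF stimulation of V1b-expressing HEK293 cells preincubated 30 min at 37C with titrated compounds; data scaled to DMSO and EGF controls, Hill-fitted AC50.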
Starred values were filed as active, the others as inactive; ! = not active in a repeat; [ ] = remark or other dose. The sample as a whole holds a higher share of hits than the screen did. Potency means the concentration at half of the fitted maximal effect.

SMILES	ERK EGF inh
O=C1NO[C@@H]2CN[C@@H](C(=O)O)[C@H]12	0%
CC(=O)C1CCC2C3CCC4=CC(=O)CC[C@@]4(C)C3CC[C@]12C (some centres undefined)	4%
CC(=O)[C@H]1CC[C@H]2[C@@H]3CCC4=CC(=O)CC[C@]4(C)[C@H]3CC[C@]12C	14µM*!
COC(=O)C12CC3=CC(CC3=O)Cc3ccccc3[C@@H]1CNC2=O (some centres undefined)	-2%
Cc1ccc2c(c1)=NC(=O)/C(=C/c1c(O)[nH]c(=O)[nH]c1=O)C=2	-8%[57.5 µM]
C[C@]12CCC3C(CC[C@]4(O)C[C@@H](O)CC[C@]34C=O)[C@@]1(O)CC[C@@H]2C1=CC(=O)OC1 (some centres undefined)	-2%
C=C(C)C1Cc2c(ccc3c2OC2COc4cc(OC)c(OC)cc4C2C3=O)O1 (centres undefined)	8%
C=C(C=O)CC1CC(O)[C@]2(C)OC3CC4OC5C[C@]6(C)O[C@]7(C)CCC8OC9C[C@]%10(C)OC%11C(C)=CC(=O)OC%11CC%10OC9C[C@@H](C)C8OC7CC6O[C@]5(C)CC5OC5C4OC3CC2O1 (some centres undefined)	35µM*
CC1CC(Cl)CCC1C(=O)OC(C)(C)C (centres undefined)	16%
CCC1CN2CCc3cc(OC)c(OC)cc3C2CC1CC1NCCc2cc(OC)c(OC)cc21 (centres undefined)	1%
O=C1NO[C@H]2[C@@H]1CN[C@@H]2C(=O)O	-3%
O=C(CCCN1CCC2(CC1)C(=O)N(Cc1cccc(F)c1)CN2c1ccccc1)c1ccc(F)cc1	10%
CC1Oc2cc3c(-c4c(O)cc(O)c5c(O)c6c(cc45)OC(C)C(C)C6=O)c(O)cc(O)c3c(O)c2C(=O)C1C (centres undefined)	16µM*
Cl.Cl.Cl.Cl.Cl.Cl.N.N.N.N.NNNNN.NNNNN.O.O.[Ru].[Ru].[Ru]	-10%
CCCN1CCO[C@@H]2c3cc(O)ccc3OC[C@@H]21	3%
CC(=O)OC1CCC23C(=O)OC45CCC(C6=CC(=O)OC6)C4(C)CCC2C5CCC3(O)C1 (centres undefined)	12%
O=C1Nc2ccccc2C2(CCN(CCc3ccc(C(F)(F)F)cc3)CC2)O1	32µM*
c1ccc(CN2CCC3(CCNCC3)CC2)cc1	-3%
CC(=O)C1=C(O)[C@@H]2[C@@H]3c4c[nH]c5cccc(c45)C[C@@H]3C(C)(C)N2C1=O	-2%
C[C@H]1CC[C@@]2(NC1)O[C@@H]1C[C@H]3[C@@H]4CC[C@@H]5C[C@@H](O)CC[C@@]5(C)[C@@H]4CC[C@]3(C)[C@@H]1[C@@H]2C	1%[25.7 µM]
Cc1ccc(/C=C2\C(=O)NC(=S)N(c3ccccc3F)C2=O)s1	20µM*
CCCN(CCC)[C@@H]1CCc2c(F)ccc(O)c2C1	17%
C=CCC1(C(C)CCC)C(=O)N=C(S)NC1=O (centres undefined)	6%
C=C(C)C(=O)CP(=O)(OCC)OCC	-8%
Cc1noc(C)c1C(=O)N1CCC[C@@]2(CCN(CC(C)C)C2)C1	-12%
SMILES	ERK EGF inh
CC(C)OP(=O)(O)NC(=O)c1ccccc1	3%
CN1Cc2c(ccc3c2OCO3)C2C(O)Cc3cc4c(cc3C21)OCO4 (centres undefined)	0%
CC(C)NC(=O)N1CCC2(CC1)CCN(C(=O)Oc1ccccc1)CC2	3%
CCCCC/C=C\C/C=C\C/C=C\CCCCC(=O)NCCO	-1%
COP(N)(=O)SC (centres undefined)	13%
C[C@H](CCC(=O)O)[C@H]1CC[C@@H]2[C@H]3CC[C@H]4C[C@H](O)CC[C@]4(C)[C@@H]3CC[C@@]21C	-6%
O=C(O)Cc1cccnc1C(=O)O	-7%
C[CH2][Hg][S]c1ccccc1C(=O)O	32µM*
CC[C@@H]1CN2CCc3cc(OC)c(OC)cc3[C@@H]2C[C@@H]1C[C@H]1NCCc2cc(OC)c(OC)cc21	-7%
